Compound activity from PubChem.
C diff HTS = inhibitors of Clostridium difficile growth; Clostridium difficile clinical isolate growth, OD600, 24 h; active compounds read low; growth activity, negative = inhibition, % at 16 µg/mL (by protocol); actives 0.25% (n = 86,000);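 active = mean growth activity at or below -80% and every replicate also at or below -80%; inconclusive = mean at or below -80% but some replicate above -80%; inactive = mean growth activity above -80%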;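 note: 0% = DMSO wells and -100% = levofloxacin 16 µg/mL wells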
Pf Dd2 inh = inhibitors of Plasmodium falciparum Dd2 growth; activity change, % at 10 µM; P. falciparum Dd2 growth, SYBR Green, 72 h; active compounds read low; actives 2.3% (n = 94,000); AID 1159554; in the data active = activity change below about -80%; inconclusive = no clear call, values can overlap the other calls
T cruzi growth-1 = T. cruzi proliferation inhibition; T. cruzi beta-gal in NIH3T3, GalScreen luminescence, 90 h; inhibition, % at 8.34 µM; actives 5.9% (n = 77,000);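 active = mean inhibition above about 93%, with at least 55% of replicates each passing it, limit read from the data, passing the limit was not always enough; inconclusive = only one of those two conditions holds; inactive = neither condition holds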
T cruzi growth-2 = blocks T. cruzi growth in NIH3T3 host cells; shares compounds with T cruzi growth-1; actives 72% (n = 5,600); T. cruzi beta-gal in NIH3T3, GalScreen luminescence, 90 h; AID 651739; inhibition, % at 8.35 µM;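 active = mean replicate inhibition above about 95% and at least 55% of replicates individually reaching it, limit read from the data; inconclusive = only one of the two criteria is met; inactive = neither criterion is met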
T cruzi growth-3 = inhibitors of T. cruzi proliferation; actives 21% (n = 5,600); shares compounds with T cruzi growth-1; inhibition, % at 2.09 µM; T. cruzi beta-gal in NIH3T3, GalScreen luminescence, 90 h;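 active = mean inhibition above about 95%, with at least 55% of replicates also reaching it, limit read from the data; inconclusive = meets just one of the two conditions; inactive = meets neither condition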;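 note: plate controls were neutral control median for no effect and positive control median for full effect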
NIH3T3 tox = NIH/3T3 (mouse) viability loss; AID 651742; cytotoxicity (signal decrease), % at 8.35 µM; shares compounds with T cruzi growth-1; NIH/3T3 viability, CellTiter-Glo ATP luminescence, 90 h; actives 14% (n = 5,600);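 active = mean signal decrease across replicates above about 35% based on untreated-well scatter, with enough replicates individually passing, limit read from the data; inconclusive = no rule stated though some were filed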;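 note: 0% = median of neutral control wells and 100% = median of positive control wells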
3T3 cytotox 2 = NIH/3T3 (mouse) viability loss. inhibition, % at 24.9 µM. NIH/3T3 viability, CellTiter-Glo ATP luminescence, 90 h. shares compounds with T cruzi growth-1. actives 56% (n = 5,600);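 active = mean loss of cell viability signal at or above a set limit, and enough replicates individually reaching it; inconclusive = meets only the mean limit or only the replicate share; inactive = meets neither condition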;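 note: 0% = median of neutral control wells and 100% = median of positive control wells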
* = called active by the depositor; ? = inconclusive; · = no result given. Compounds with a hit are over-represented: about 6.7% of the library has one in this group of screens.

SMILES	C diff HTS	Pf Dd2 inh	T cruzi growth-1	T cruzi growth-2	T cruzi growth-3	NIH3T3 tox	3T3 cytotox 2
CN1c2ccc(-c3ccc(F)cc3)cc2[C@@H]2[C@@H](CCN2C(=O)Cc2cccnc2)[C@H]1CO	-0.9	6.0	115.4*	116.9*	102.9*	-9.1	3.5
C[C@@H]1CN([C@H](C)CO)C(=O)Cc2cc(NC(=O)Cc3ccccc3)ccc2O[C@H]1CN(C)C	0.9	0.2	·	·	·	·	·
N#C[C@@H]1[C@H](c2ccc(C#CCC3CCCC3)cc2)[C@@H](CO)N1C(=O)CN1CCOCC1	-4.0	-18.9	101.4*	106.4*	69.4	-6.7	82.0*
C[C@H](CO)N1C[C@H](C)[C@H](CN(C)C(=O)C2CC2)Oc2cc(C#Cc3ccncc3)ccc2S1(=O)=O	·	-56.4	105.2*	105.0*	-8.8	22.0	65.4*
O=C(C1CCC1)N1CCCCN2[C@H](C1)[C@@H](c1ccc(C#CC3(O)CCCC3)cc1)[C@@H]2CO	-4.1	11.8	69.0	·	·	·	·
CCCC#Cc1ccc([C@H]2[C@H](CO)N3CCCCN(Cc4cccnc4)C[C@@H]23)cc1	-0.1	-59.2	115.1*	108.5*	68.8	-15.4	90.2*
O=C(CN1CCOCC1)N1CCCCN2[C@@H](CO)[C@@H](c3ccc(-c4ccccc4)cc3)[C@@H]2C1	0.0	1.0	91.2*	74.9	-14.8	-4.8	12.0
C[C@@H]1CN([C@@H](C)CO)C(=O)c2cc(NC(=O)C3CCCCC3)ccc2O[C@H]1CN(C)S(=O)(=O)c1cn(C)cn1	3.4	12.8	-19.9	·	·	·	·
OC[C@@H]1[C@H](c2ccc(C#CC3(O)CCCC3)cc2)[C@H]2CN(Cc3ccncc3)CCCCN12	-4.6	5.9	89.6	·	·	·	·
COc1cccc(S(=O)(=O)N[C@H]2CC[C@H](CC(=O)NCc3ccccc3)O[C@@H]2CO)c1	2.5	-9.8	-2.6	·	·	·	·
CC(C)NC(=O)Nc1ccc2c(c1)C(=O)N([C@H](C)CO)C[C@@H](C)[C@@H](CN(C)C(=O)NC1CCCCC1)OCCCC[C@H](C)O2	-5.4	-29.9	-4.7	·	·	·	·
Cc1ccc(S(=O)(=O)N(C)C[C@@H]2OCCCC[C@@H](C)Oc3ccc(NC(=O)CCC(F)(F)F)cc3C(=O)N([C@@H](C)CO)C[C@@H]2C)cc1	·	-79.3	·	·	·	·	·
C[C@H]1CN([C@@H](C)CO)S(=O)(=O)c2ccc(C#Cc3ccc(F)cc3)cc2O[C@H]1CN(C)S(=O)(=O)c1ccc(F)cc1	3.6	-21.5	107.4*	105.2*	?	7.6	0.5
CNC[C@H]1Oc2cc(C#Cc3ccccc3OC)ccc2S(=O)(=O)N([C@@H](C)CO)C[C@@H]1C	2.9	·	102.6*	106.2*	67.6	?	104.4*
C[C@@H]1CN([C@H](C)CO)S(=O)(=O)c2ccc(C3=CCCCC3)cc2O[C@@H]1CN(C)C(=O)Cc1ccncc1	-1.1	-68.5	94.4	·	·	·	·
O=C(C[C@@H]1C[C@@H]2c3cc(NS(=O)(=O)c4ccc(F)cc4)ccc3O[C@@H]2[C@@H](CO)O1)NCc1ccc(Oc2ccccc2)cc1	·	-62.7	18.1	·	·	·	·
COc1ccc(S(=O)(=O)Nc2ccc3c(c2)C(=O)N([C@H](C)CO)C[C@@H](C)[C@H](CN(C)Cc2ccc4c(c2)OCO4)OCCCC[C@H](C)O3)cc1	-1.1	-54.1	?	108.4*	50.4	5.8	105.0*
CCCNC(=O)C[C@@H]1CC[C@H]2[C@@H](COc3ccc(NC(=O)c4ccc(C(F)(F)F)cc4)cc3C(=O)N2C)O1	2.3	-17.6	15.6	·	·	·	·
C/C=C/c1ccc2c(c1)O[C@@H](CN(C)C(=O)c1ccccc1F)[C@@H](C)CN([C@H](C)CO)S2(=O)=O	1.0	-18.9	-21.3	·	·	·	·
COc1cccc(S(=O)(=O)Nc2ccc3c(c2)[C@H]2C[C@H](CC(=O)NCc4cccc(F)c4)O[C@@H](CO)[C@H]2O3)c1	2.9	-37.8	?	82.5	11.7	-9.9	-12.0
Cc1ccc(S(=O)(=O)N(C)C[C@H]2Oc3cc(C4=CCCC4)ccc3S(=O)(=O)N([C@@H](C)CO)C[C@H]2C)cc1	2.6	-23.1	·	·	·	·	·
CC(C)NC(=O)N(C)C[C@H]1Oc2cc(C#C[C@H](C)O)ccc2S(=O)(=O)N([C@@H](C)CO)C[C@H]1C	0.6	15.2	·	·	·	·	·
O=C(CN1CCOCC1)N1CCCCN2[C@H](C1)[C@H](c1ccc(-c3ccccc3)cc1)[C@@H]2CO	-6.4	14.7	-6.4	·	·	·	·
COc1ccc(-c2ccc([C@@H]3[C@@H](CO)N4CCCCN(C(=O)c5ccc(F)cc5)C[C@H]34)cc2)cc1	-2.3	26.5	122.8*	?	18.2	-5.4	56.9*
CN1C[C@@H]2[C@H](c3ccccc31)[C@H](CO)N2C(=O)C1CCCC1	-0.2	-7.7	30.6	·	·	·	·
SMILES	C diff HTS	Pf Dd2 inh	T cruzi growth-1	T cruzi growth-2	T cruzi growth-3	NIH3T3 tox	3T3 cytotox 2
CCNC(=O)[C@@H]1[C@@H](CO)[C@@H]2Cn3c(ccc(-c4ccccc4)c3=O)[C@@H]2N1C(=O)C1CCC1	1.7	2.5	15.9	·	·	·	·
O=C(NC1CCC1)[C@@H]1[C@@H](CO)[C@@H]2Cn3c(ccc(-c4ccccc4)c3=O)[C@@H]2N1CCc1ccccc1	5.7	-17.0	53.6	·	·	·	·
C[C@H](CO)N1C[C@H](C)[C@H](CN(C)C(=O)C2CCOCC2)Oc2ncc(C#Cc3cccc(F)c3)cc2C1=O	-6.0	-20.0	68.4	·	·	·	·
C[C@@H]1CN([C@H](C)CO)C(=O)c2cc(NS(C)(=O)=O)ccc2O[C@@H](C)CCCCO[C@H]1CN(C)Cc1ccc(Cl)c(Cl)c1	1.6	-51.8	89.0	·	·	·	·
CN1[C@H](C(=O)NCc2ccccn2)[C@@H](CO)[C@@H]2Cn3c(ccc(-c4cccc(F)c4)c3=O)[C@@H]21	-9.1	·	111.0*	51.6	5.3	17.3	13.3
C[C@@H]1CN([C@@H](C)CO)C(=O)CCCn2cc(nn2)CO[C@@H]1CN(C)C(=O)Nc1ccccc1F	-3.2	1.8	73.8	·	·	·	·
C[C@@H]1CCCCO[C@@H](CN(C)S(=O)(=O)c2ccc(Cl)cc2)[C@H](C)CN([C@@H](C)CO)C(=O)c2cc(NC(=O)C3CCCCC3)ccc2O1	-0.9	-72.8	105.8*	105.3*	58.2	11.5	42.4*
COc1cccc(-c2ccc3n(c2=O)C[C@@H]2[C@@H](CO)[C@H](C(=O)N(C)C)N(C(=O)C4CC4)[C@H]32)c1	1.4	·	-78.5	·	·	·	·
CCCC(=O)Nc1ccc2c(c1)OC[C@H](C)N(CCC(F)(F)F)C[C@H](C)[C@@H](OC)CN(C)C2=O	3.9	-17.2	·	·	·	·	·
Cc1ccc(S(=O)(=O)N(C)C[C@H]2Oc3cc(C4=CCCC4)ccc3S(=O)(=O)N([C@H](C)CO)C[C@@H]2C)cc1	5.0	-72.9	·	·	·	·	·
C[C@@H]1CN([C@H](C)CO)S(=O)(=O)c2ccc(C3=CCCC3)cc2O[C@H]1CN(C)C(=O)Cc1ccncc1	-0.2	-18.6	73.4	·	·	·	·
